# Laboratory results as given in PubChem BioAssay (Tox21).
# Unmarked numbers belong to inactive results. Results filed as inconclusive are left out. A call without a number means that no potency is given here. Active and inactive are the calls of the source. Calls follow the shape of the dose curve; as a rule, active = well fitted curve in the direction sought with a large enough effect in the repeat runs; inconclusive = weak or mixed curves; inactive = no such curve, though single readings can be large; an effect the other way counts as inactive or inconclusive.
# Tests used:
# [1] = qHTS RealTime-Glo MT Cell Viability Assay in HepG2 cells - 24 hour (AID 1224867); also: nearly all actives have a fitted effect of over 50% in size
# Outline: (§1)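 qHTS, HepG2, 600 cells/well, RealTime-Glo (NanoLuc + prosubstrate) added with cells; 5 h preincubation; DMSO compound addition; 37 C; luminescence at 0/8/16/24/32/40 h.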
# [2] = qHTS RealTime-Glo MT Cell Viability Assay in HEK293 cells - 32 hour (AID 1224868); also: nearly all actives have a fitted effect of over 50% in size; also: potency is read from the fitted curve at half-maximal effect
# Outline: (§2)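 Assay medium contained NanoLuc luciferase plus cell-permeant prosubstrate, added with HEK293 cells at 600 cells/well. After 5 h at 37 C/5% CO2 compounds were added; plates stayed at 37 C for 40 h with serial luminescence reads.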
# [3] = A CellTox Green Cytotoxicity Assay to monitor cytotoxicity in HEK293 cells - 0 hour (AID 1224869); also: nearly all actives have a fitted effect of over 50% in size
# Outline: (§3)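 Real-time, in one plate: 600 HEK293 cells/well with dead-cell DNA dye, pinned compound after 5 h, 37 C incubation over 40 h; viable cells give no appreciable fluorescence.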
# [4] = qHTS RealTime-Glo MT Cell Viability Assay in HepG2 cells - 40 hour (AID 1224870); also: nearly all actives have a fitted effect of over 50% in size
# Outline: (§4)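 HepG2 cells (600/well) mixed with RealTime-Glo MT reagent, settled 5 h at 37 C/5% CO2 before compound addition. Nonlytic NanoLuc luminescence from viable-cell prosubstrate reduction read repeatedly during 40 h treatment at 37 C.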
# [5] = A CellTox Green Cytotoxicity Assay to monitor cytotoxicity in HEK293 cells - 40 hour (AID 1224871); also: nearly all actives have a fitted effect of over 45% in size
# Outline: as §3
# [6] = qHTS RealTime-Glo MT Cell Viability Assay in HEK293 cells - 16 hour (AID 1224872); also: nearly all actives have a fitted effect of over 50% in size; also: potency is read from the fitted curve at half-maximal effect
# Outline: as §2
# [7] = qHTS RealTime-Glo MT Cell Viability Assay in HepG2 cells - 8 hour (AID 1224873); also: nearly all actives have a fitted effect of over 55% in size
# Outline: as §4
# [8] = qHTS RealTime-Glo MT Cell Viability Assay in HEK293 cells - 40 hour (AID 1224874); conditions: RealTime-Glo luminescence; max response: stronger effect = lower value; also: nearly all actives have a fitted effect of over 50% in size; also: potency is read from the fitted curve at half-maximal effect
# Outline: (§5)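 Kinetic, non-lysing viability readout. Seed HEK293 (600/well) with reagent, incubate 5 h at 37 C/5% CO2, pin 23 nL compound in DMSO, incubate at 37 C, read luminescence at 0, 8, 16, 24, 32, 40 h.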
# [9] = A CellTox Green Cytotoxicity Assay to monitor cytotoxicity in HEK293 cells - 24 hour (AID 1224875); also: series mostly up to about 77 µM; nearly all actives have a fitted effect of over 45% in size
# Outline: as §3
# [10] = A CellTox Green Cytotoxicity Assay to monitor cytotoxicity in HepG2 cells - 16 hour (AID 1224876); also: nearly all actives have a fitted effect of over 45% in size
# Outline: (§6)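 Cytotoxicity was tracked as dead-cell DNA fluorescence in HepG2 cells treated with test compounds at 37 C; each time-point value comes from one kinetic series spanning 0, 8, 16, 24, 32 and 40 h.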
# [11] = qHTS RealTime-Glo MT Cell Viability Assay in HepG2 cells - 32 hour (AID 1224877); also: nearly all actives have a fitted effect of over 55% in size
# Outline: as §1
# [12] = A CellTox Green Cytotoxicity Assay to monitor cytotoxicity in HepG2 cells - 24 hour (AID 1224878); also: nearly all actives have a fitted effect of over 45% in size
# Outline: as §6
# [13] = A CellTox Green Cytotoxicity Assay to monitor cytotoxicity in HepG2 cells - 40 hour (AID 1224879); also: nearly all actives have a fitted effect of over 40% in size
# Outline: as §6
# [14] = qHTS RealTime-Glo MT Cell Viability Assay in HEK293 cells - 0 hour (AID 1224880)
# Outline: as §5
# [15] = A CellTox Green Cytotoxicity Assay to monitor cytotoxicity in HEK293 cells - 32 hour (AID 1224881); also: nearly all actives have a fitted effect of over 40% in size
# Outline: as §3
# [16] = A CellTox Green Cytotoxicity Assay to monitor cytotoxicity in HepG2 cells - 0 hour (AID 1224882); also: nearly all actives have a fitted effect of over 35% in size
# Outline: as §6
# [17] = A CellTox Green Cytotoxicity Assay to monitor cytotoxicity in HepG2 cells - 32 hour (AID 1224883); also: nearly all actives have a fitted effect of over 50% in size
# Outline: as §6
# [18] = A CellTox Green Cytotoxicity Assay to monitor cytotoxicity in HEK293 cells - 8 hour (AID 1224884); also: nearly all actives have a fitted effect of over 35% in size
# Outline: as §3
# [19] = qHTS RealTime-Glo MT Cell Viability Assay in HepG2 cells - 16 hour (AID 1224885); also: nearly all actives have a fitted effect of over 50% in size
# Outline: as §1
# [20] = qHTS RealTime-Glo MT Cell Viability Assay in HEK293 cells - 24 hour (AID 1224886); also: nearly all actives have a fitted effect of over 50% in size; also: potency is read from the fitted curve at half-maximal effect
# Outline: as §2
structure (smiles),measurement,setting,value
COc1cc2c3cc1Oc1cc(ccc1O)C[C@@H]1c4c(cc(OC)c(O)c4Oc4ccc(cc4)C[C@@H]3N(C)CC2)CC[N+]1(C)C,outcome,[1],inactive
same,Potency,[2],inactive
same,Potency,[3],inactive
same,outcome,[4],inactive
same,Potency,[5],inactive
same,Potency,[6],inactive
same,outcome,[7],inactive
same,max response,[8],3.06%
same,Potency,[9],inactive
same,Potency,[10],inactive
same,outcome,[11],inactive
same,Potency,[12],inactive
same,Potency,[13],inactive
same,outcome,[14],inactive
same,Potency,[15],inactive
same,Potency,[16],inactive
same,Potency,[17],inactive
same,Potency,[18],inactive
same,outcome,[19],inactive
same,Potency,[20],inactive
O=C1OC(=O)c2cc(Oc3ccc4c(c3)C(=O)OC4=O)ccc21,outcome,[1],inactive
same,Potency,[2],inactive
same,Potency,[3],inactive
same,outcome,[4],inactive
same,Potency,[5],inactive
same,Potency,[6],inactive
same,outcome,[7],inactive
same,max response,[8],3.57%
same,Potency,[9],inactive
same,Potency,[10],inactive
same,outcome,[11],inactive
same,Potency,[12],inactive
same,Potency,[13],inactive
same,outcome,[14],inactive
same,Potency,[15],inactive
same,Potency,[16],inactive
same,Potency,[17],inactive
same,Potency,[18],inactive
same,outcome,[19],inactive
same,Potency,[20],inactive
OC(CCN1CCCCC1)(c1ccccc1)c1ccccc1,outcome,[1],inactive
same,Potency,[2],inactive
same,Potency,[3],inactive
same,outcome,[4],inactive
same,Potency,[5],inactive
same,Potency,[6],inactive
same,outcome,[7],inactive
same,max response,[8],-16.7%
same,Potency,[9],inactive
same,Potency,[10],inactive
same,outcome,[11],inactive
same,Potency,[12],inactive
same,Potency,[13],inactive
same,outcome,[14],inactive
same,Potency,[15],inactive
same,Potency,[16],inactive
same,Potency,[17],inactive
same,Potency,[18],inactive
same,outcome,[19],inactive
same,Potency,[20],inactive
CCCC(C)CC (stereo not given),outcome,[1],inactive
same,Potency,[2],inactive
same,Potency,[3],inactive
same,outcome,[4],inactive
same,Potency,[5],inactive
same,Potency,[6],inactive
same,outcome,[7],inactive
same,max response,[8],1.42%
same,Potency,[9],inactive
same,Potency,[10],inactive
same,outcome,[11],inactive
same,Potency,[12],inactive
same,Potency,[13],inactive
same,outcome,[14],inactive
same,Potency,[15],inactive
same,Potency,[16],inactive
same,Potency,[17],inactive
same,Potency,[18],inactive
same,outcome,[19],inactive
same,Potency,[20],inactive
C=C[Si](C)(C)O[Si](C)(C)C=C,outcome,[1],inactive
same,Potency,[2],inactive
same,Potency,[3],inactive
same,outcome,[4],inactive
same,Potency,[5],inactive
same,Potency,[6],inactive
same,outcome,[7],inactive
same,max response,[8],-1.44%
same,Potency,[9],inactive
same,Potency,[10],inactive
same,outcome,[11],inactive
same,Potency,[12],inactive
same,Potency,[13],inactive
same,outcome,[14],inactive
same,Potency,[15],inactive
same,Potency,[16],inactive
same,Potency,[17],inactive
same,Potency,[18],inactive
same,outcome,[19],inactive
same,Potency,[20],inactive
O=c1[nH]c(=O)c2ccccc2o1,outcome,[1],inactive
same,Potency,[2],inactive
same,Potency,[3],inactive
same,outcome,[4],inactive
same,Potency,[5],inactive
same,Potency,[6],inactive
same,outcome,[7],inactive
same,max response,[8],1.98%
same,Potency,[9],inactive
same,Potency,[10],inactive
same,outcome,[11],inactive
same,Potency,[12],inactive
same,Potency,[13],inactive
same,outcome,[14],inactive
same,Potency,[15],inactive
same,Potency,[16],inactive
same,Potency,[17],inactive
same,Potency,[18],inactive
same,outcome,[19],inactive
same,Potency,[20],inactive
COc1ccc(/C=N/NC(=O)c2ccncc2)cc1OC,outcome,[1],inactive
same,Potency,[2],inactive
same,Potency,[3],inactive
same,outcome,[4],inactive
same,Potency,[5],inactive
same,Potency,[6],inactive
same,outcome,[7],inactive
same,max response,[8],-6.3%
same,Potency,[9],inactive
same,Potency,[10],inactive
same,outcome,[11],inactive
same,Potency,[12],inactive
same,Potency,[13],inactive
same,outcome,[14],inactive
same,Potency,[15],inactive
same,Potency,[16],inactive
same,Potency,[17],inactive
same,Potency,[18],inactive
same,outcome,[19],inactive
same,Potency,[20],inactive
Cc1cccc(C(=O)O)c1[N+](=O)[O-],outcome,[1],inactive
same,Potency,[2],inactive
same,Potency,[3],inactive
same,outcome,[4],inactive
same,Potency,[5],inactive
same,Potency,[6],inactive
same,outcome,[7],inactive
same,max response,[8],0.185%
same,Potency,[9],inactive
same,Potency,[10],inactive
same,outcome,[11],inactive
same,Potency,[12],inactive
same,Potency,[13],inactive
same,outcome,[14],inactive
same,Potency,[15],inactive
same,Potency,[16],inactive
same,Potency,[17],inactive
same,Potency,[18],inactive
same,outcome,[19],inactive
same,Potency,[20],inactive
CC1CCC(C(C)(C)S)C(=O)C1 (stereo not given),outcome,[1],inactive
same,Potency,[2],3.09 µM (active)
same,Potency,[3],inactive
same,outcome,[4],inactive
same,Potency,[5],inactive
same,Potency,[6],6.92 µM (active)
same,outcome,[7],inactive
same,Potency,[8],3.09 µM (active)
same,Potency,[9],inactive
same,Potency,[10],inactive
same,outcome,[11],inactive
same,Potency,[12],inactive
same,Potency,[13],inactive
same,outcome,[14],inactive
same,Potency,[15],inactive
same,Potency,[16],inactive
same,Potency,[17],inactive
same,Potency,[18],inactive
same,outcome,[19],inactive
same,Potency,[20],3.89 µM (active)
Cc1cc(O)c2c(c1)C(=O)c1cccc(O)c1C2=O,outcome,[1],inactive
same,Potency,[2],inactive
same,Potency,[3],inactive
same,outcome,[4],inactive
same,Potency,[5],inactive
same,Potency,[6],inactive
same,outcome,[7],inactive
same,max response,[8],3.33%
same,Potency,[9],inactive
same,Potency,[10],inactive
same,outcome,[11],inactive
same,Potency,[12],inactive
same,Potency,[13],inactive
same,outcome,[14],inactive
same,Potency,[15],inactive
same,Potency,[16],inactive
same,Potency,[17],inactive
same,Potency,[18],inactive
same,outcome,[19],inactive
same,Potency,[20],inactive
CCCOC(=O)CCCCC(=O)OCCC,outcome,[1],inactive
same,Potency,[2],inactive
same,Potency,[3],inactive
same,outcome,[4],inactive
same,Potency,[5],inactive
same,Potency,[6],inactive
same,outcome,[7],inactive
same,max response,[8],-4.84%
same,Potency,[9],inactive
same,Potency,[10],inactive
same,outcome,[11],inactive
same,Potency,[12],inactive
same,Potency,[13],inactive
same,outcome,[14],inactive
same,Potency,[15],inactive
same,Potency,[16],inactive
same,Potency,[17],inactive
same,Potency,[18],inactive
same,outcome,[19],inactive
same,Potency,[20],inactive
O=C(O)c1c(Cl)ccc(Cl)c1Cl,outcome,[1],inactive
same,Potency,[2],inactive
same,Potency,[3],inactive
same,outcome,[4],inactive
same,Potency,[5],inactive
same,Potency,[6],inactive
same,outcome,[7],inactive
same,max response,[8],5.49%
same,Potency,[9],inactive
same,Potency,[10],inactive
same,outcome,[11],inactive
same,Potency,[12],inactive
same,Potency,[13],inactive
same,outcome,[14],inactive
same,Potency,[15],inactive
same,Potency,[16],inactive
same,Potency,[17],inactive
same,Potency,[18],inactive
same,outcome,[19],inactive
same,Potency,[20],inactive
